Measured values as given in PubChem BioAssay.
Unmarked numbers belong to inactive results. The rule behind the calls is not given here. Non-standard residues stand in square brackets, D forms with d. Residues, ends and D or L forms follow the SMILES beside them. Orn = NCCC[CH](N)C(=O)O

test system: Aerobactin synthetase IucA (Klebsiella pneumoniae hvKP1); assay: IucA enzyme inhibition, primary screen, biochemical, Spectrum library (AID 1346200); conditions: malachite green pyrophosphate, A620, at 8 µM, hits give low values;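 note: 100% = wells without compound and 0% = wells lacking enzyme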

Structure (SMILES) | activity remaining [%]
CCC(C(N)=O)c1ccccc1 (stereo unspecified) | 119
CC(=O)O[C@H]1C[C@@H](OC(C)=O)C(C)(C)C2C[C@@H](OC(C)=O)[C@@]3(C)C4=CC(=O)O[C@@H](c5ccoc5)[C@]4(C)CCC3[C@]21C (stereo partly specified) | 102
COc1ccc2oc3ccccc3c(=O)c2c1 | 106
O=C(O)c1cc(O)c2c(c1)[C@@H]([C@H]1c3cc(C(=O)O)cc(O)c3C(=O)c3c(O[C@H]4O[C@H](CO)[C@@H](O)[C@H](O)[C@H]4O)cccc31)c1cccc(O[C@H]3O[C@H](CO)[C@@H](O)[C@H](O)[C@H]3O)c1C2=O | 98.9
O=c1[nH]cnc2nc[nH]c12 | 89.8
Nc1ccn(C2O[C@H](CO)[C@@H](O)[C@@H]2O)c(=O)n1 (stereo partly specified) | 93.2
CCCCC(CC)CN=C(N)NC(N)=NCCCCCCN=C(N)NC(N)=NCC(CC)CCCC (stereo unspecified) | 98.4
Cc1cc(-n2c(=O)[nH]c(=O)n(C)c2=O)ccc1Oc1ccc(SC(F)(F)F)cc1 | 109
Cc1cc(=O)oc2cc(O)c(O)cc12 | 118
CC(C)CC1NC(=O)C(CCCN)NC(=O)C(C(C)C)NC(=O)C2CCCN2C(=O)C(Cc2ccccc2)NC(=O)C(CC(C)C)NC(=O)C(CCCN)NC(=O)C(C(C)C)NC(=O)C2CCCN2C(=O)C(Cc2ccccc2)NC1=O (stereo unspecified) (cyclo(FPV[Orn]LFPV[Orn]L); configuration not given here) | 122
CC[C@H]1OC(=O)[C@H](C)[C@@H](O[C@H]2C[C@@](C)(OC)[C@@H](O)[C@H](C)O2)[C@H](C)[C@@H](O[C@@H]2O[C@H](C)C[C@H](N(C)C)[C@H]2O)[C@](C)(O)C[C@@H](C)C(=O)[C@H](C)[C@@H](O)[C@]1(C)O | 117
